In the supplement of paper PMC12340641:

Tests used:
[1] = biological target: IKZF1 (dCK*-IKZF1 fusion in HEK293FT) (UniProt Q13422); assay: inhibition of IKZF1 HTRF signal (DMSO = 0%, pomalidomide 10 uM = 100%); higher = lower IKZF1 protein level; conditions: compound concentration: 5 uM, overnight (~20 h)
Method in brief: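 After overnight treatment at 37 °C with 5 μM compound in single wells, HEK293FT cells (2000/well, 384-well) stably expressing an IKZF1 fusion were lysed for 30 min at room temperature. A commercial HTRF total-IKZF1 antibody kit was incubated with the lysate overnight, and the time-resolved FRET ratio at 665/620 nm was corrected for background. Data are given as percent inhibition of IKZF1 signal relative, on each plate, to vehicle and a reference degrader, set at 0% and 100% respectively.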

HEK293FT dCK*-only = assay: relative growth in counter assay (no AraC = 100%, AraC + DMSO = 0%); higher = more growth rescue independent of IKZF1; conditions: compound concentration: 5 uM; AraC concentration: 0.3 uM; overnight pretreatment + 4 days AraC
Method in brief: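 Counter assay in HEK293FT cells expressing dCK* alone (300/well, 384-well). Cells received 5 μM compound 2 h after seeding, then after overnight at 37 °C a nucleoside suicide substrate at 0.3 μM plus medium for 4 days. On day 5, Hoechst 33342-stained nuclei were counted by imaging. Relative growth was normalised per plate to wells without suicide substrate (100%) and substrate plus vehicle (0%).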

HEK293FT dCK*-IKZF1 = assay: relative growth recovery (pomalidomide 10 uM = 100%, DMSO = 0%); higher = more growth rescue (IKZF1 fusion degradation); conditions: compound concentration: 5 uM; AraC concentration: 0.3 uM; overnight pretreatment + 4 days AraC
Method in brief: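 HEK293FT cells stably expressing a dCK*-IKZF1 fusion (300/well, 384-well) received 5 μM compound 2 h after seeding. After overnight at 37 °C they received a nucleoside suicide substrate at 0.3 μM plus medium for 4 days. On day 5, Hoechst 33342-stained nuclei were counted by whole-well imaging. Growth recovery was normalised per plate to a reference degrader (100%) and vehicle (0%); values are means of duplicates run on different days.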

Sequence of IKZF1 (dCK*-IKZF1 fusion in HEK293FT) (Q13422 whole entry, looked up, the tested form may be a part): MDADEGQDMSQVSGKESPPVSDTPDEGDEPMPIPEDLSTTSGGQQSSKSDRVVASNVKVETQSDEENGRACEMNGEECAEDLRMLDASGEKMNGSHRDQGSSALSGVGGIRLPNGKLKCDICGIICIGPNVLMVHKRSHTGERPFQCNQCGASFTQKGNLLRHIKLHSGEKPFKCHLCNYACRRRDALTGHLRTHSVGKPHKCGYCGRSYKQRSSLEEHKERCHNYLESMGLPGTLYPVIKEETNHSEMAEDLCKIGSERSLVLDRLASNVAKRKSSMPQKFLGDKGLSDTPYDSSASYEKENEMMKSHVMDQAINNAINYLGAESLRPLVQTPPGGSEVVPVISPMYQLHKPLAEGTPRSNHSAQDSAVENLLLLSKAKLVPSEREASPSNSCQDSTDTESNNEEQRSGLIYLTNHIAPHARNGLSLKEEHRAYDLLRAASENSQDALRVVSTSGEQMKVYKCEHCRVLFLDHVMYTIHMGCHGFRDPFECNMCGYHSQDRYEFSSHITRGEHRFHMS

Compound | inhibition of IKZF1 HTRF signal [1] | relative growth in counter assay (HEK293FT dCK*-only) | relative growth recovery (HEK293FT dCK*-IKZF1)
Oc1c(Cl)cc(Cl)c(Cl)c1Cc1c(O)c(Cl)cc(Cl)c1Cl | -36% | -1.16% | 0.025%
NC1CC(O[C@H]2C[C@@]([C@@](C)=O)(O)CC3=C2C(O)=C5C(C(C4=CC=CC(OC)=C4C5=O)=O)=C3O)OC(C)C1O (some centres not stated) [daunorubicin] | 22% | -35.4% | -14.9%
O=C1Nc2ccc(Cl)cc2[C@@](C#CC2CC2)(C(F)(F)F)O1 [Efavirenz] | 19.7% | 3.1% | 2.08%
C=C1/C(=C\C=C2/CCC[C@]3(C)[C@@H]([C@H](C)/C=C/C=C/C(O)(CC)CC)CC[C@@H]23)C[C@@H](O)C[C@@H]1O [Seocalcitol] | -23.4% | 14.2% | 6.88%
Oc1cc(O)c2cc(O)c(-c3cc(O)c(O)c(O)c3)[o+]c2c1 [delphinidin] | 43.4% | -7.27% | -1.78%
COc1cc(/C=C/C(=O)CC(=O)/C=C/c2ccc(O)c(OC)c2)ccc1O [Curcumin] | -0.83% | -25.9% | -6.48%
COc1cc([C@@H]2c3cc4c(cc3[C@@H](O[C@@H]3O[C@@H]5CO[C@@H](C)O[C@H]5[C@H](O)[C@H]3O)[C@H]3COC(=O)C23)OCO4)cc(OC)c1O (some centres not stated) [Etoposide] | -10.2% | -34.7% | -12.9%
COc1cc(OC)c(/C=C2/C(=O)Nc3ccccc32)c(OC)c1 | -15.9% | -33.5% | -11.3%
O=C(N/N=C/c1ccccc1O)c1ccccc1O | -40.4% | 0.05% | -2.29%
O=C(O)c1ccc(S(=O)(=O)N(Cc2ccc(OC(F)(F)F)cc2)c2ncc(C(F)(F)F)cc2Cl)cc1 | -23.7% | 5.77% | 2.16%
CCCCC(CC)COc1ccc(-c2nc(-c3ccc(OC)cc3)nc(-c3ccc(OCC(CC)CCCC)cc3O)n2)c(O)c1 (configuration not stated) | -35.1% | 12.9% | 1.75%
COC(=O)c1c(C)[nH]c(C)c1C(=O)c1ccccc1Cc1ccccc1 | -37.4% | 36.9% | 66.8%
O=C(CSc1nnc2c(n1)[nH]c1ccccc12)Nc1ccc(Cl)cn1 | 4.2% | -5.82% | 1.11%
COc1cc(N2CCN(CCOCCOCCNC(=O)CNc3cccc4c3C(=O)N(C3CCC(=O)NC3=O)C4=O)CC2)ccc1Nc1ncc(Cl)c(Nc2ccccc2S(=O)(=O)C(C)C)n1 (configuration not stated) | 34.1% | -27.8% | -4.32%
